Reference: PubChem BioAssay (Tox21)
Unmarked numbers belong to inactive results. Records with an inconclusive call do not appear. A call without a number means that no potency is given here. Active and inactive are the calls of the source. Calls follow the shape of the full dose curve.

How the values were obtained:
[1] = molecular target: Acetylcholinesterase (Homo sapiens) (UniProt P22303); assay: Acetylcholinesterase (AChE) small molecule antagonists: colormetric cell-based qHTS assay (AID 1347395); also: nearly all actives have a fitted effect of over 30% in size; also: potency is read from the fitted curve at half-maximal effect
Method in brief: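 Homogeneous whole-cell format. SH-SY5Y cells seeded overnight, dosed with compound (30 min, 37 C, 5% CO2), then given DTNB/acetylthiocholine cocktail for 90 min at 37 C; colorimetric signal.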

[2] = molecular target: Acetylcholinesterase (Homo sapiens) (UniProt P22303); assay: Acetylcholinesterase (AChE) small molecule antagonists: enzyme-based qHTS assay (AID 1347397); settings: Potency: AChE enzyme activity inhibition; outcome: AChE enzyme activity inhibition; also: nearly all actives have a fitted effect of over 55% in size; also: potency is read from the fitted curve at half-maximal effect
Method in brief: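 Compound or DMSO vehicle was pin-transferred onto recombinant human AChE (50 mU/mL as dispensed) and left 30 min at room temperature. Acetylthiocholine with DTNB then started the reaction, read colorimetrically 10 min later.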

[3] = molecular target: Acetylcholinesterase (Homo sapiens) (UniProt P22303); assay: Acetylcholinesterase (AChE) small molecule antagonists: enzyme-based qHTS assay with human liver microsomes (AID 1347399); settings: Potency: qHTS inhibition; outcome: qHTS inhibition; also: nearly all actives have a fitted effect of over 60% in size
Method in brief: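 Recombinant human AChE (50 mU/mL in the enzyme mix) and human liver microsomes (0.25 mg/mL final) were preincubated with compound and NADPH (0.25 mg/mL final) for 30 min at 37 C. Acetylthiocholine/DTNB was then added; thiocholine was read colorimetrically after 10 min at room temperature.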

[4] = molecular target: Acetylcholinesterase (Homo sapiens) (UniProt P22303); assay: Acetylcholinesterase (AChE) small molecule antagonists: fluorescence cell-based qHTS assay (AID 1347398); settings: Potency: AChE activity; outcome: AChE activity; also: nearly all actives have a fitted effect of over 50% in size; also: potency is read from the fitted curve at half-maximal effect
Method in brief: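 Using neuroblastoma SH-SY5Y cells as the enzyme source, test chemicals are preincubated 30 min at 37 C; AChE-driven acetylthiocholine cleavage is then quantified by thiocholine-dependent Thiolite Green fluorescence after 40 min at room temperature.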

Chain of Acetylcholinesterase (Homo sapiens) (P22303 whole entry, looked up): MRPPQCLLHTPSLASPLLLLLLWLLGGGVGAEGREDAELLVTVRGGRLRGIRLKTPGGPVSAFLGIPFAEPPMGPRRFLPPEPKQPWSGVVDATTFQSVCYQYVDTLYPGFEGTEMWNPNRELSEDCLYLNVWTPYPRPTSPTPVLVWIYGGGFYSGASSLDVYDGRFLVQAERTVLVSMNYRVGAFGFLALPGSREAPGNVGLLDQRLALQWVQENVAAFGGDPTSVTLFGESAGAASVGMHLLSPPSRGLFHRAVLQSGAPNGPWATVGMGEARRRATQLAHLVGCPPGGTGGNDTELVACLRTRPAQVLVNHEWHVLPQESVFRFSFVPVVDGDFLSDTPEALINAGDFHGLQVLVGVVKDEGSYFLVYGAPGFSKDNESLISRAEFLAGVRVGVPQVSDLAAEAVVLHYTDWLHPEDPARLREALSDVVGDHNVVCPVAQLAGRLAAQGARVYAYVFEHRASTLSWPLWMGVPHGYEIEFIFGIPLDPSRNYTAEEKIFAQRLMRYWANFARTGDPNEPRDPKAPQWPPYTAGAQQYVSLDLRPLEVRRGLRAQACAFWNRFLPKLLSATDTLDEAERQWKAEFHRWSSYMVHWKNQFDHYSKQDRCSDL

| SMILES | Potency [1] | Potency [2] | Potency [3] | Potency [4] | activity change, negative = inhibition [4] |
| --- | --- | --- | --- | --- | --- |
| O=C(/C=C/c1ccccc1)NCCO | inactive | inactive | inactive |  |  |
| OCCN1CCN(CC/C=C2/c3ccccc3Sc3ccc(C(F)(F)F)cc32)CC1 | inactive | inactive | inactive |  |  |
| C/C(=N/NC(=O)c1ccncc1)C(=O)O | inactive | inactive | inactive |  |  |
| CC1(CN2CCC(n3c(=O)[nH]c4ccccc43)CC2)OCc2ccccc2-n2cccc21 (configuration not stated) | inactive | inactive | inactive |  |  |
| CNC(=O)c1c(I)c(NC(C)=O)c(I)c(C(=O)O)c1I | inactive | inactive | inactive |  |  |
| O=CN1CCCCC1 | inactive | inactive | inactive |  |  |
| CC(C)C[P+](C)(CC(C)C)CC(C)C | 40.2 µM (active) | inactive | inactive |  |  |
| NS(=O)(=O)c1cc2c(cc1C(F)(F)F)NC(Cc1ccccc1)NS2(=O)=O (configuration not stated) | 38.9 µM (active) | inactive | inactive |  |  |
| CN1C[C@H]2c3ccccc3Oc3ccc(Cl)cc3[C@@H]2C1 | inactive | inactive | inactive |  |  |
| CN(C)CCCSc1ccccc1NC(=O)/C=C/c1ccccc1 | inactive | inactive | inactive |  |  |
| CCCCCCCC/C=C/C(=O)O | inactive | inactive | inactive |  |  |
| CCOC(=O)Nc1ccc(NCc2ccc(F)cc2)nc1N | inactive | inactive | inactive |  |  |
| CC(C)C1OCCN1CCOC(=O)NCCCCCCNC(=O)OCCN1CCOC1C(C)C (configuration not stated) | inactive | inactive | inactive |  |  |
| COc1c(C)c2c(c(O)c1C/C=C(\C)CCC(=O)O)C(=O)OC2 | inactive | inactive | inactive |  |  |
| O=C(CCN1CCC(c2ccccc2)C1)c1ccc2c(c1)OCCO2 (configuration not stated) | 30.9 µM (active) | inactive | inactive |  |  |
| CCN(CC)c1ccc2c(-c3ccccc3C(=O)O)c3ccc(=[N+](CC)CC)cc-3oc2c1 | inactive | inactive | inactive |  |  |
| Nc1cc(C(F)(F)F)ccc1S | inactive | inactive | inactive |  |  |
| CCCCC/C=C\C=C\C(=O)OCC | inactive | inactive | inactive |  |  |
| NCc1cccc(C2CCN(C(=O)c3ccc(C#Cc4ccccc4F)o3)CC2)c1 | inactive | 79.6 µM (active) | inactive |  |  |
| C=CCOc1nc(OCC=C)nc(OCC=C)n1 | inactive | inactive | inactive |  |  |
| Cc1ccc(-c2ncc(Cl)cc2-c2ccc(S(C)(=O)=O)cc2)cn1 | 27.5 µM (active) | inactive | inactive |  |  |
| CCCCCCCCCCCCCC[P+](CCCC)(CCCC)CCCC (tested in a mixture with another compound) | inactive | inactive | inactive |  |  |

| SMILES | Potency [1] | Potency [2] | Potency [3] | Potency [4] | activity change, negative = inhibition [4] |
| --- | --- | --- | --- | --- | --- |
| CN1CCCC(CC2c3ccccc3Sc3ccccc32)C1 (configuration not stated) | inactive | inactive | inactive |  |  |
| COc1cc(C(C)C)c2c(c1)S(=O)(=O)N(COc1cc(=O)n3cccc(OCCN4CCCCC4)c3n1)C2=O | 19 µM (active) |  |  | 6.74 µM (active) |  |
| CCOc1ccc2nc3cc(N)ccc3c(N)c2c1 | 17.4 µM (active) |  |  | 13.8 µM (active) |  |
| NC(=O)n1c(O)c(C(=O)c2cccs2)c2cc(Cl)ccc21 | inactive | inactive | inactive |  |  |
| CCOC(=O)c1nc(C(Cl)(Cl)Cl)n(-c2ccc(Cl)cc2Cl)n1 | inactive | inactive | inactive |  |  |
| Cc1ccc(N)cc1S(=O)(=O)O | inactive | inactive | inactive |  |  |
| CN[C@H]1CC[C@@H](c2ccc(Cl)c(Cl)c2)c2ccccc21 | inactive | inactive | inactive |  |  |
| Cc1oc(=O)oc1COC(=O)[C@@H]1N2C(=O)[C@@H](NC(=O)[C@H](N)c3ccccc3)[C@H]2SC1(C)C | inactive | inactive | inactive |  |  |
| C[C@@H](CN(C)C)CN1c2ccccc2Sc2ccccc21 | inactive | inactive | inactive |  |  |
| COc1c(C)c2c(c(O)c1C/C=C(\C)CCC(=O)OCCN1CCOCC1)C(=O)OC2 | 27.5 µM (active) | inactive | inactive |  |  |
| O=c1c2ccccc2nnn1CCl | inactive |  | inactive | inactive |  |
| CCN(CC)C(=O)c1cc(S(=O)(=O)Cc2ccccc2)c(N2CCC(c3ccccc3)CC2)cc1N(CC)CCN(C)C | inactive | inactive | inactive |  |  |
| CCC(Cc1ccccc1)(C(=O)c1ccc(N2CCOCC2)cc1)N(C)C (configuration not stated) | inactive | inactive | inactive |  |  |
| CCN(CC)c1ccc2c(c1)Oc1cc(N(CC)CC)ccc1C21OC(=O)c2ccccc21 | inactive | inactive | inactive |  |  |
| CC(Cc1ccccc1)(NC(=O)CN)c1ccccc1 (configuration not stated) | inactive |  |  | inactive |  |
| CN(Cc1cc(Br)cc(Br)c1N)C1CCCCC1 | inactive | inactive | inactive |  |  |
| Nc1c(NC/C=C\COc2cc(CN3CCCCC3)ccn2)c(=O)c1=O | 13.5 µM (active) |  |  |  | -23% [at 23.8 µM] |
| CN1CC(=O)N2[C@H](c3ccc4c(c3)OCO4)c3[nH]c4ccccc4c3C[C@@H]2C1=O | 27.5 µM (active) | inactive | inactive |  |  |
| CN1CCN(CCC(=O)N2c3ccccc3Sc3ccc(C(F)(F)F)cc32)CC1 | inactive | inactive | inactive |  |  |
| Cc1ncc([C@@H](CCCCCCc2ccc3c(n2)NCCC3)CC(=O)O)cn1 | 56.4 µM (active) | inactive | inactive |  |  |
| CCCCOC(=O)CC | inactive |  |  | inactive |  |
| Nc1ccc([N+](=O)[O-])cc1O | inactive | inactive | inactive |  |  |
